Laboratory results reported in PubChem BioAssay AID686978 (National Center for Advancing Translational Sciences (NCATS), 2013).
Screen size: about 420,000 compounds; about 64,000 (15%) were called active. Inconclusive results (about 27%) are left out. Not all results are given here. Values without a mark were called inactive. The call rests on the fitted dose curve; in most records, active means well fitted inhibition curve with a large enough effect; inconclusive means small, poorly fitted or top-dose-only effect; inactive means flat fitted curve, though single readings scatter.

Assay: qHTS for Inhibitors of human tyrosyl-DNA phosphodiesterase 1 (TDP1): qHTS in cells in absence of CPT; further: nearly all actives have a fitted effect of over 55% in size
Settings: DT40 Tdp1-/- hTDP1 cells, no CPT, ATP luminescence, 48 h; activity change, negative = growth inhibition: at 46.2 µM (top of the series)
Description: Human tyrosyl-DNA phosphodiesterase 1 (TDP1) is a novel repair gene, and we propose to use it as a new target for anticancer drug development. TDP1 is not an essential protein, but under treatment with topoisomerase I poison (camptothecin: CPT), TDP1 works as a critical factor for cell survival. To directly identify novel TDP1 inhibitors active in a cellular environment, we have knocked-out the Tdp1 gene in chicken DT40 cells (Tdp1-/-) and generated a complemented counterpart cells that contains a stable transfection of the human TDP1 gene (Tdp1-/-;hTDP1 cells). For the primary screen, Tdp1-/-;hTDP1 cells will be exposed to small molecules in the presence or absence of CPT, and their growth kinetics will be evaluated after 48 hours by measuring ATP activity. […] The hit compounds will then be evaluated in the presence or absence of CPT using Tdp1-/- cells. […] In tertiary assays, biochemical gel-based assays will be used to assess whether the hit compounds specifically target TDP1.
To this end, we have screened this cell line against the MLSMR in two primary screens. In one screen we add CPT and in the other we screen in the absence of CPT; this AID represents the screen where CPT was absent.
NIH Chemical Genomics Center [NCGC]
NIH Molecular Libraries Probe Centers Network [MLPCN]
Assay Submitter (PI): Yves Pommier, NCI
DT40-hTDP1 cells without 20 nM Camptothecin (add 20 microL of DMSO in 1 L of cell culture medium) were dispensed at 400 cells/5microL/well in tissue culture treated 1536-well white wall/solid bottom assay plates (Greiner Bio-One North America, NC, U.S.A.) using a Multidrop Combi 8 channel dispenser (Thermo Fisher, Waltham, MA, USA). 23 nL compounds and controls were transferred using the pin tool (Kalypsys, San Diego, CA, USA) to the assay plates. The assay plates were then incubated at 37 masculineC for a minimum 48 hr. Three microL of Cell Titer Glo solution was added to the plates and incubated at RT in dark for 30 min. Luminescence was read using ViewLux (Perkin Elmer) with 1 sec exposure slow speed, high gain and 2x binning.
On the % scale 0 is the no-effect control and ±100 the full control effect; potency means the concentration at half of the fitted maximal effect.

For `CCOc1cc(N2CCOCC2)c(OCC)cc1NC(=O)c1cc(C)nc2ccccc12`, the Potency was 14.6 µM (active).
For `CCOc1cc(N2CCOCC2)c(OCC)cc1NC(=O)c1ccc(C)s1`, the Potency was 2.06 µM (active).
For `CCc1ccc2c(c1)C1(NN=C(c3ccccc3)S1)C(=O)N2` (stereo unspecified), the Potency was 2.31 µM (active).
In the case of `COc1ccc(/C=C(\NC(=O)c2ccc(OCC(C)C)cc2)C(=O)OCc2ccco2)cc1`, the Potency was 16.4 µM (active).
With `Cc1ccc(OCCOCCOc2ccc(Br)cc2/C=N\NC(=O)c2ccncc2)cc1` the Potency was 18.4 µM (active).
In the case of `Cc1cc2c(cc3c(SCc4nc(-c5ccccc5)oc4C)nnc(C)n32)o1`, the Potency was 16.4 µM (active).
For `O=C(CCCC(=O)N1CCN(c2cccc(Cl)c2)CC1)c1ccccc1`, the Potency was 18.4 µM (active).

In order of rising “activity change, negative = growth inhibition” value:
1. Cc1oc(C)c(C(=O)NCCCC(=O)O)c1C(=O)NCCCC(=O)O  -25.2%
2. CSc1nc2ccccc2cc1/C=C(\C#N)c1ccc(Cl)cc1Cl  -23.3%
3. CC(C)c1nnc(NC(=O)CCC(=O)N2CCN(c3cccc(Cl)c3)CC2)s1  -22.7%
4. COc1cc(C(=O)Nc2cc(C(F)(F)F)ccc2N2CCOCC2)ccc1O  -18.6%
5. CCc1cccc(NC(=O)c2cc(-c3ccccc3)n[nH]2)c1  -13.6%
6. Cc1cccc(C)c1NC(=O)C(c1ccccc1)N1CC(=O)Nc2ccccc21 (stereo unspecified)  -13.2%
7. C=C1c2cc(CC)ccc2NC(=O)N1c1ccc(C)cc1  -12.5%
8. O=C(NNC(=O)c1cc(-c2ccccc2Cl)nc2ccccc12)c1csc(N2CCOCC2)n1  -11.1%
9. CCCOn1c(-n2nc(C)cc2C)nc2ccccc2c1=O  -8.69%
10. COc1ccc(/C=C(/NC(=O)c2ccco2)C(=O)Nc2ccc(C(C)=O)cc2)cc1  -8.62%
11. C/C(=C\C(=O)c1cccnc1)Nc1ccc(C)c(C)c1  -6.65%
12. O=C(Nc1ccccc1N1CCOCC1)c1csc2c1CCCC2  -4.52%
13. CCn1nc(C)c(CNC(=O)C2CCC(=O)N(Cc3cccc(F)c3)C2)c1C (stereo unspecified)  -2.49%
14. Cc1oc(-c2cccc(NC(=O)c3ccccc3)c2)nc1CNC(=O)c1cnc2ccccn2c1=O  -2.25%
15. CCOc1ccc(NC(=O)c2cc(C)nc3ccccc23)cc1  -0.374%
16. CC(=O)c1ccc(OCC(=O)N(C)C2CCS(=O)(=O)C2)cc1 (stereo unspecified)  -0.124%
17. CCc1ccc(C(=O)OCC(=O)NCC(F)(F)F)cc1  0.093%
18. CCOc1cc(/C=N/NC(=O)c2ccncc2)cc(Br)c1O  1.15%
19. O=C(CCCN1C(=O)C2C3C=CC(C3)C2C1=O)N1CCN(c2ccccc2)CC1 (stereo unspecified)  2.5%
20. Cc1cc(NC(=O)CSCc2nc(-c3cccc(Cl)c3)oc2C)no1  3.73%
21. CC(N)C12CC3CC(CC(O)(C3)C1)C2 (stereo unspecified)  4.71%
22. COc1ccc(/C=C(/NC(=O)c2ccccc2)C(=O)Nc2cccc(C(=O)O)c2)cc1  4.78%
23. Cc1ccc(OCCOc2cccc(/C=N/NC(N)=O)c2)cc1  9.86%
24. Cc1ccc(S(=O)(=O)N2CCCCC2)cc1C(=O)N1CCN(CCO)CC1  17.8%
